# From PubChem BioAssay
# “And” between values parts separate entries of the source, which are not always exact repeats. Equal values may be shown once. The source made the active and inactive calls. Cut-off read from the data, not from the text of the source, unless noted: active = inhibition above about 80%; inactive = the rest.
# Key:
# [1] = hESC survival regulators, cell-based (AID 493140; call rule not given here;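 note: cells exposed to compounds for four days before counting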); details: human embryonic stem cell survival screen; stronger effect = higher value
# [2] = sensitizers of A549 cells to miR-34 induction, primary screen, imaging, A549 dox-inducible miR-34, nuclei and caspase counts (AID 1347080;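 active = compounds whose cell count with miR-34 switched on is under 0.7 times the count with it off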); details: A549 miR-34 inducible, Hoechst nuclei count, 48 h
# [3] = survival rescue of mitochondrial mutant cells in low glucose, primary screen, MELAS cybrids, Rieske KO mouse fibroblasts, CellTiter-Glo (AID 1508586;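 active = mean z-score across replicates of 1.96 or higher in either the MELAS or the Rieske mutant cell line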;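 note: z relative to plate mean and SD of compound and empty wells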)
# [4] = LFS_MB_P medulloblastoma growth inhibition, cell-based, chromothripsis tumors, cisplatin or BGB combos (AID 1671449); details: LFS_MB_P medulloblastoma cells;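 note: cells exposed for 96 hours; 0% = vehicle DMSO and 100% = killing by high DMSO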
# [5] = HDN33 neuroblastoma growth inhibition, cell-based, chromothripsis tumors, cisplatin or BGB combos (AID 1671450); details: HDN33 neuroblastoma cells, stronger effect = higher value;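 note: cells exposed to compound for four days; 0% = vehicle DMSO and 100% = cell killing by high DMSO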
# [6] = ICB984 medulloblastoma cell growth inhibition, synergistic combos for chromothripsis tumors, cisplatin or BGB combos (AID 1671451; call rule not given here;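 note: cells exposed for 96 hours before readout; 0% = vehicle DMSO and 100% = killing by high DMSO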); details: ICB984 medulloblastoma cells, drug combinations, stronger effect = higher value
# [7] = LFS_MB_1R medulloblastoma cell growth inhibition, synergistic combos for chromothripsis tumors, cisplatin or BGB combos (AID 1671452); details: LFS_MB_1R medulloblastoma cells, stronger effect = higher value;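 note: cells exposed for 96 hours before readout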
# [8] = HTB85 osteosarcoma cell growth inhibition, synergistic combos for chromothripsis tumors, BGB or cisplatin IC20 combos (AID 1671453); details: HTB85 osteosarcoma cells, drug combinations, stronger effect = higher value;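 note: cells exposed for 96 hours before readout; 0% = vehicle DMSO and 100% = high DMSO killing control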
# [9] = CRL2098 osteosarcoma cell growth inhibition, synergistic combos for chromothripsis tumors, BGB or cisplatin IC20 combos (AID 1671454); details: CRL2098 osteosarcoma cells, drug combinations, stronger effect = higher value;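 note: cells exposed for 96 h before readout; 0% = vehicle DMSO and 100% = killing by high DMSO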
# [10] = HD-MB03 medulloblastoma cell growth inhibition, synergistic combos for chromothripsis tumors, BGB or cisplatin IC20 combos (AID 1671455; in the data active = inhibition above about 83%;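 note: 0% = vehicle DMSO and 100% = high DMSO as cytotoxic control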); details: HD-MB03 medulloblastoma cells, stronger effect = higher value
# [11] = UWB1.289 ovarian carcinoma cell growth inhibition, synergistic combos for chromothripsis tumors, BGB or cisplatin combos (AID 1671456); details: UWB1.289 ovarian carcinoma cells, stronger effect = higher value;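 note: cells exposed to compound for four days; 0% = vehicle DMSO and 100% = killing by high DMSO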
# [12] = LFS_MB_2R medulloblastoma cell growth inhibition, synergistic combos for chromothripsis tumors, cisplatin combos (AID 1671457); details: LFS_MB_2R medulloblastoma cells, stronger effect = higher value;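 note: cells exposed to compound for four days before readout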
# [13] = MDA-MB-436 breast carcinoma cell growth inhibition, synergistic combos for chromothripsis tumors, BGB or cisplatin combos (AID 1671458; call rule not given here;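 note: cells exposed for 96 hours; 0% = vehicle DMSO and 100% = killing by high DMSO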); details: MDA-MB-436 breast carcinoma growth inhibition, drug combinations, stronger effect = higher value
# [14] = UWB1.289_BRCA1 ovarian cancer growth, cell-based, BGB or cisplatin combinations (AID 1671459); details: UWB1.289 BRCA1 ovarian carcinoma, drug combinations, stronger effect = higher value
# [15] = human astrocyte viability loss, single and combined drugs, cytotoxicity control for chromothriptic childhood tumor combination screen, cell-based, BGB or cisplatin IC20 combos (AID 1671460); details: Human astrocytes, drug combinations, stronger effect = higher value;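 note: cells exposed to compounds for 96 hours before viability readout; 0% = vehicle and 100% = killing control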
# [16] = growth inhibition of BT084 medulloblastoma cells, cell-based, ICGC_MB145, cisplatin and BGB IC40 combos (AID 1671461); details: drug combinations, stronger effect = higher value;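 note: cells exposed to drugs for 96 hours; 0% = vehicle DMSO and 100% = high DMSO full killing control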
# [17] = growth inhibition of RCMB18 medulloblastoma cells, cell-based, cisplatin and BGB IC40 combos (AID 1671462); details: stronger effect = higher value;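 note: cells exposed to compound for four days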
# [18] = growth inhibition of CRL1545 osteosarcoma cells, cell-based, cisplatin and BGB IC20 combos (AID 1671464); details: stronger effect = higher value;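 note: cells exposed to compound for 96 hours before readout; 0% = vehicle DMSO and 100% = high DMSO killing control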
# [19] = stronger effect = lower value, cell number ratio, induced over uninduced
# [20] = measured here: relative caspase fold change +Dox/-Dox
# [21] = measured here: total cells with miR-34 induction, stronger effect = lower value
# [22] = measured here: total cells without miR-34 induction
# [23] = MELAS cybrid survival, CellTiter-Glo 48 h, stronger effect = higher value
# [24] = Rieske KO mouse fibroblast survival, CellTiter-Glo 72 h
# [25] = at 0.5 µM, stronger effect = higher value
# [26] = measured here: combination with BGB IC20, at 0.005 µM
# [27] = measured here: combination with BGB IC40, at 0.005 µM
# [28] = measured here: combination with BGB IC40, at 0.05 µM
# [29] = measured here: combination with cisplatin, at 0.5 µM, stronger effect = higher value
# [30] = measured here: combination with cisplatin, at 5 µM, stronger effect = higher value
# [31] = measured here: with BGB IC20 combination, at 0.5 µM
# [32] = measured here: with cisplatin IC20 combination, at 0.5 µM
# [33] = measured here: 5 uM single agent, at 5 µM
# [34] = measured here: combination with cisplatin, at 0.5 µM
# [35] = measured here: combination with cisplatin, at 5 µM
smiles,measurement,setting,value
Cc1cn(C2CC(N=[N+]=[N-])C(CO)O2)c(=O)[nH]c1=O (stereo not given),survival,[1],10.2 (inactive)
same,fold change,[2]; [19],0.983 (inactive)
same,fold change,[2]; [20],1.14
same,cell count,[2]; [21],8190
same,cell count,[2]; [22],8330
same,z-score,[3]; [23],-0.326 (inactive)
same,z-score,[3]; [24],-0.454
same,inhibition,[4]; [25],-14.1% (inactive) and -29.8% (inactive)
same,inhibition,[4]; [26],-13.1% and -7.61%
same,inhibition,[4]; [27],-10.5% and -37.1%
same,inhibition,[4]; [28],-24.2% and -22.6%
same,inhibition,[4]; [29],-21.8% and -53%
same,inhibition,[4]; [30],-32.8% and -21.5%
same,inhibition,"[5]; BGB combo, at 5 µM",-43.8% and -18.1%
same,inhibition,[5]; at 0.5 µM,-49.6% (inactive) and 10.8% (inactive)
same,inhibition,"[5]; cisplatin combo, at 5 µM",-26% and 16.6%
same,inhibition,[5]; [31],-50.2% and 15%
same,inhibition,[5]; [32],-46.8% and 4.29%
same,inhibition,"[5]; single agent, at 5 µM",-44.8% and -1.12%
same,inhibition,"[6]; BGB IC20 combo, at 0.005 µM",-34.8% and -14.5%
same,inhibition,"[6]; BGB IC40 combo, at 0.005 µM",-37.8% and -34.3%
same,inhibition,"[6]; BGB IC40 combo, at 0.05 µM",-19.4% and -8.93%
same,inhibition,[6]; at 0.5 µM,-42.3% (inactive) and -13.3% (inactive)
same,inhibition,"[6]; cisplatin combo, at 0.05 µM",-22.8% and -13.2%
same,inhibition,"[6]; cisplatin combo, at 0.5 µM",-48.8% and -6.3%
same,inhibition,"[6]; cisplatin combo, at 5 µM",-19.3% and -19.8%
same,inhibition,[6]; [33],-29% and -10.5%
same,inhibition,[7]; at 0.5 µM,-35.4% (inactive) and -15.1% (inactive)
same,inhibition,[7]; [28],-33.7% and -15%
same,inhibition,[7]; [34],-50% and -12.6%
same,inhibition,[7]; [35],-73.7% and 10.3%
same,inhibition,[8]; at 0.5 µM,-30.9% (inactive) and 5.14% (inactive)
same,inhibition,"[8]; measured here: with BGB IC20, at 0.5 µM",-44.2% and -2.77%
same,inhibition,"[8]; measured here: with BGB IC20, at 5 µM",-49% and -21.3%
same,inhibition,"[8]; measured here: with cisplatin IC20, at 0.5 µM",-19.6% and 10.7%
same,inhibition,"[8]; measured here: with cisplatin IC20, at 5 µM",-35.3% and 18.4%
same,inhibition,"[8]; single agent, at 5 µM",-30.3% and -3.23%
same,inhibition,[9]; at 0.5 µM,-75.6% (inactive) and -23.9% (inactive)
same,inhibition,"[9]; measured here: combination with BGB at IC20, at 0.5 µM",-42.6% and -11.7%
same,inhibition,"[9]; measured here: combination with cisplatin at IC20, at 0.5 µM",-96.9% and -12%
same,inhibition,[10]; at 0.5 µM,-21.5% (inactive) and -4.43% (inactive)
same,inhibition,"[10]; measured here: combo with BGB at IC20, at 0.5 µM",-16.2% and -1.6%
same,inhibition,"[10]; measured here: combo with cisplatin at IC20, at 0.5 µM",-27.8% and -2.64%
same,inhibition,[11]; at 0.5 µM,-6.97% (inactive) and -2.38% (inactive)
same,inhibition,"[11]; measured here: inhibition with BGB combination, at 0.05 µM",-33.2% and -11.1%
same,inhibition,"[11]; measured here: inhibition with cisplatin combination, at 0.05 µM",-13% and -8.1%
same,inhibition,[12]; at 0.5 µM,3.25% (inactive) and -11.1% (inactive)
same,inhibition,[12]; [34],-9.8% and -20.4%
same,inhibition,[12]; [35],-113% and -20.1%
same,inhibition,[13]; at 0.5 µM,-19.9% (inactive) and -9.1% (inactive)
same,inhibition,"[13]; measured here: BGB combination, at 0.5 µM",-17.7% and -10.4%
same,inhibition,"[13]; measured here: BGB combination, at 5 µM",-13.1% and -23.1%
same,inhibition,"[13]; measured here: cisplatin combination, at 0.5 µM",-42.5% and -8.26%
same,inhibition,"[13]; measured here: cisplatin combination, at 5 µM",-32% and 1.63%
same,inhibition,"[14]; BGB combination, concentration series, at 5 µM",-27.1% and 1.57%
same,inhibition,[14]; at 0.5 µM,-15.8% (inactive) and 1.59% (inactive)
same,inhibition,"[14]; cisplatin combination, concentration series, at 5 µM",-5.2% and 7.24%
same,inhibition,[15]; at 0.5 µM,1.65% (inactive) and 1.35% (inactive)
same,inhibition,"[15]; measured here: combo with BGB IC20, at 0.5 µM",10% and -0.346%
same,inhibition,"[15]; measured here: combo with cisplatin IC20, at 0.5 µM",-32% and 7.19%
same,inhibition,[16]; at 0.5 µM,-31.2% (inactive) and -18.3% (inactive)
same,inhibition,"[16]; cisplatin combination, at 0.5 µM",-20.4% and -7.03%
same,inhibition,"[16]; cisplatin combination, at 5 µM",-13.7% and 8.51%
same,inhibition,"[16]; measured here: BGB IC40 combination 0.05 uM, at 0.05 µM",-13.5% and -22.4%
same,inhibition,"[16]; single agent, at 5 µM",-33.2% and -6.84%
same,inhibition,[17]; at 0.5 µM,-27.2% (inactive) and -6.41% (inactive)
same,inhibition,"[17]; cisplatin combo, at 5 µM",-15.6% and -7.21%
same,inhibition,"[17]; measured here: BGB IC40 combination, at 0.05 µM",-27% and -25%
same,inhibition,[17]; [34],-39.9% and -10.1%
same,inhibition,"[17]; single agent, at 5 µM",-41.5% and -29.4%
same,inhibition,[18]; at 0.5 µM,-61.3% (inactive) and 13.1% (inactive)
same,inhibition,[18]; [31],-40.5% and 10%
same,inhibition,[18]; [32],-75.6% and 14.6%
same,inhibition,"[18]; single agent, at 0.05 µM",-59.4% and 9.83%
same,inhibition,"[18]; single agent, at 5 µM",-40.3% and 11.6%
Cc1cc(C)c(Nc2ccnc(Nc3ccc(C#N)cc3)n2)c(C)c1,fold change,[2]; [19],0.923 (inactive)
same,fold change,[2]; [20],0.624
same,cell count,[2]; [21],2390
same,cell count,[2]; [22],2590
same,z-score,[3]; [23],0.0317 (inactive)
same,z-score,[3]; [24],0.105
same,inhibition,[4]; [25],-1.98% (inactive)
same,inhibition,[4]; [26],-30.5%
same,inhibition,[4]; [27],-59.6%
same,inhibition,[4]; [28],-34.5%
same,inhibition,[4]; [29],-3.17%
same,inhibition,[4]; [30],-40.8%
same,inhibition,"[5]; BGB combo, at 5 µM",15.1%
same,inhibition,[5]; at 0.5 µM,0.3% (inactive)
same,inhibition,"[5]; cisplatin combo, at 5 µM",3.99%
same,inhibition,[5]; [31],-2.53%
same,inhibition,[5]; [32],7.83%
same,inhibition,"[5]; single agent, at 5 µM",42.2%
same,inhibition,"[6]; BGB IC20 combo, at 0.005 µM",-14.3%
same,inhibition,"[6]; BGB IC40 combo, at 0.005 µM",-27.4%
same,inhibition,"[6]; BGB IC40 combo, at 0.05 µM",-8.56%
same,inhibition,[6]; at 0.5 µM,-22.9% (inactive)
same,inhibition,"[6]; cisplatin combo, at 0.05 µM",-14.1%
same,inhibition,"[6]; cisplatin combo, at 0.5 µM",-41.4%
same,inhibition,"[6]; cisplatin combo, at 5 µM",-46.6%
same,inhibition,[6]; [33],-22%
same,inhibition,[7]; at 0.5 µM,-25.5% (inactive)
same,inhibition,[7]; [28],-43.1%
same,inhibition,[7]; [34],-56.3%
same,inhibition,[7]; [35],-12.2%
